Bioassay records: PubChem, National Center for Advancing Translational Sciences (NCATS)
KAT2A inh: GCN5L2 (KAT2A) acetyltransferase inhibition; AID 504327; Potency, µM (series often up to 58.9 µM), for the others: at the top dose activity change, negative = inhibition, actives largely listed as inhibitors; GCN5L2 HAT assay, ThioGlo1 CoA-SH fluorescence; Q92830; actives 0.21% (n = 390,000)
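ThioGlo1-coupled HAT assay: 20nM GCN5L2, 70uM acetyl-CoA, 75uM H3(1-25) peptide, pH 7.5. Fluorescence read at 340/540nm at start and after 20 min at room temperature.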
TDP1 cell CPT: DT40-hTDP1 cell growth loss with CPT | AID 686979 | chicken DT40 Tdp1-/-;hTDP1 cells + 20 nM CPT, ATP luminescence, 48 h | actives 12% (n = 420,000) | Potency, µM (doses to about 46.2 µM), without a hit: top-dose activity change, negative = growth inhibition, most hits filed as inhibitors; further: nearly all actives have a fitted effect of over 55% in size
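Chicken DT40 Tdp1-/- cells stably complemented with human TDP1 were seeded at 400 cells/well in medium containing 20 nM camptothecin, exposed to pin-transferred compounds, and grown at 37 °C for at least 48 hr. Viability was read as ATP luminescence.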
VDR inhibitor: blocks the human vitamin D receptor. VDR-SRC2-3 peptide fluorescence polarization, 2 h. AID 504847. Potency, µM, for inactives: max response, negative = inhibition, most hits filed as inhibitors. P11473. actives 0.93% (n = 400,000)
Target sequence (P11473 whole entry, looked up): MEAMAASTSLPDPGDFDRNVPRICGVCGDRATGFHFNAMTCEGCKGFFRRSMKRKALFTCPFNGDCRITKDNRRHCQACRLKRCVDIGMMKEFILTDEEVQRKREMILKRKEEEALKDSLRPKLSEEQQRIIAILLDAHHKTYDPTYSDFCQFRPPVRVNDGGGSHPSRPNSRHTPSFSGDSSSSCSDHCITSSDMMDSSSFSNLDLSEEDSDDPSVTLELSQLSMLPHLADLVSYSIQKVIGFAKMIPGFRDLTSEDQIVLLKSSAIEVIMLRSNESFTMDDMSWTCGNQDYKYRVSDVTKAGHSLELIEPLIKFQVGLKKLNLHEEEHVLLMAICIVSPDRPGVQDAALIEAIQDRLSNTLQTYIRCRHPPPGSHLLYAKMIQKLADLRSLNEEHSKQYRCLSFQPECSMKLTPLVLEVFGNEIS
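FP read-out; VDR + SRC2-3 coactivator peptide; 23 nl compound by pintool; 2 h RT incubation; reagents held at 4 deg C, protected from light.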
TDP1 inh: TDP1 (human) enzyme inhibition. recombinant TDP1, AlphaScreen DNA substrate cleavage. Potency, µM (doses to about 130 µM), without a hit: at the top dose activity change, negative = inhibition, most hits filed as inhibitors. actives 0.28% (n = 350,000). AID 485290; further: nearly all actives have a fitted effect of over 40% in size
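Steps: enzyme plus compound, 15 min RT; add biotin/phosphotyrosine-FITC oligonucleotide (15 nM final), react 5 min; add donor/acceptor beads (10 ug/ml final), 10 min; read AlphaScreen. Tdp1 at 1 nM final.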
TDP1 cell noCPT: qHTS for Inhibitors of human tyrosyl-DNA phosphodiesterase 1 (TDP1): qHTS in cells in absence of CPT; DT40 Tdp1-/- hTDP1 cells, no CPT, ATP luminescence, 48 h; Potency, µM (series often up to 46.2 µM), for inactives: top-dose activity change, negative = growth inhibition, most hits filed as inhibitors; actives 15% (n = 420,000); AID 686978, 2013; further: nearly all actives have a fitted effect of over 55% in size
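Cells were dispensed at 400 per well, compounds added by pin tool, plates incubated ≥48 hr at 37 °C, then CellTiter-Glo added for 30 min at room temperature before luminescence reading. Line: DT40 Tdp1-/- complemented with hTDP1; camptothecin omitted.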
PLK1 PBD inh: PLK1 (human) polo-box domain binding inhibition; P53350; Plk1 PBD binding of FITC phosphopeptide, fluorescence polarization; Potency, µM, inactives show max response, negative = inhibition, hits mostly inhibitors; actives 2.8% (n = 360,000); AID 720504; further: series mostly up to about 57 µM; nearly all actives have a fitted effect of over 65% in size
An asterisk follows results filed as active; ? = inconclusive; · = not tested or not shown; [ ] = remark or other dose. Most compounds without a hit are left out; they make up all but 18% or so of the library. The call rests on the fitted dose curve; in most records, active means well fitted curve in the direction sought with a large enough effect; inconclusive means small, poorly fitted or top-dose-only effect, or another doubt; inactive means no such curve, though single readings can be large; an effect the other way counts as inactive or inconclusive. On the % scale 0 is the no-effect control and ±100 the full control effect; potency means the concentration at half of the fitted maximal effect.

SMILES	KAT2A inh	TDP1 cell CPT	VDR inhibitor	TDP1 inh	TDP1 cell noCPT	PLK1 PBD inh
O=C(NC1CCCCC1)C(c1ccncc1)N(Cc1ccccc1)C(=O)c1ccc(-c2ccccc2)[nH]1 (stereo not given)	-9.6%	16.4µM*	4.2%	9.3%	?	-5.3%
Cc1ccc(C23CC4CC(CC(NC(=O)NCCN(C)C)(C4)C2)C3)cc1	3.6%	?	-8.8%	-0.9%	23.1µM*	-5.7%
Cc1cccc(NC(=O)c2nc[nH]c2C(=O)NC[C@@H](C)O)c1	·	12.4%	·	·	-20.8%	1.2%
O=C(/C=C/c1cccc([N+](=O)[O-])c1)OCC(=O)N1CCCCC1	·	11.7%	·	·	5.3%	-3.8%
O=C(CCc1ccc(S(=O)(=O)NC2CCCCC2)cc1)NCc1cccnc1	-4.8%	-7.8%	-1.8%	-2.8%	-8.0%	-5.6%
Cc1ccc(NC(=S)/C(C#N)=C2/Nc3ccccc3S2)cc1	·	29.1µM*	·	·	23.1µM*	26.7µM*
Cc1ccc2oc(C(=O)Nc3ccc(S(=O)(=O)Nc4nc(C)cc(C)n4)cc3)cc(=O)c2c1	-15.7%	-19.5%	16.7%	4.9%	-29.2%	·
O=c1[nH]c2cc3c(cc2cc1CN(CCO)S(=O)(=O)c1ccccc1)OCCO3	-6.8%	-12.1%	-18.5%	-1.9%	-28.2%	0.1%
COc1ccccc1Cc1c(-c2ccccc2)nc2c(C)cc(Br)cn12	·	16.4µM*	·	·	16.4µM*	-7.7%
COC(=O)CS(=O)(=O)c1nnc([C@H](Cc2ccccc2)NC(=O)OC(C)(C)C)o1	-7.0%	1.46µM*	?	5.7%	1.64µM*	10.6µM*
CCOC(=O)C[N+](CC)(CC)CC#Cc1ccccc1	-4.5%	8.6%	11.7%	0.0%	-7.2%	-0.1%
CN(C)CCC1(c2ccc(Cl)cc2)Cc2ccccc2C(=O)O1 (stereo not given)	0.0%	·	1.1%	8.2%	·	·
CC(C)Oc1ccc(OCCn2c(=S)[nH]c3c(N)ncnc32)cc1	?	-20.3%	-1.0%	8.6%	?	10.6µM*
O=C(NCc1cccnc1)c1cc(C2CCCCN2S(=O)(=O)c2ccccc2)on1 (stereo not given)	·	3.9%	·	·	?	-5.6%
Nc1nccnc1C(=O)OCC(=O)NCCc1ccc(S(N)(=O)=O)cc1	-7.9%	-2.9%	10.1%	2.3%[0.505 µM]	-15.3%	-8.9%
CN1/C(=C\C=C2/SC(=S)N(CC(=O)O)C2=O)C(C)(C)c2ccccc21	-23.0%	-30.0%	0.3%	5.4%	?	112.5%
COc1ccc(/C=C/C(O)=C2/C(=O)N(C)C3(C)CC2c2ccccc2O3)cc1 (stereo not given)	-29.5%	23.1µM*	-16.2%	2.0%	20.6µM*	-1.7%
COc1ccc(/C=c2\[nH]c(=O)/c(=C/c3ccc(OC)c(OC)c3)[nH]c2=O)cc1OC	·	-1.4%	·	·	-23.0%	·
CCN1C(=NCC(C)C)N[C@@H](c2cccc(C(F)(F)F)c2)C(C(=O)OC)=C1C	?	?	4.0%	·	20.6µM*	5.8%
Cc1c(C(=O)NCc2ccccc2)c(-c2ccccc2)nn1-c1ccccc1	-4.8%	23.1µM*	-1.3%	5.6%	?	0.1%
COc1cc(Cl)ccc1OCc1cc(C(=O)N2CCCCC2c2cccnc2)no1 (stereo not given)	-1.2%	5.8µM*	-5.0%	1.6%	?	-7.4%
COc1ccc(C2C(C#N)=C(N)Oc3cc(N)ccc32)cc1 (stereo not given)	-15.1%	2.1%	-5.6%	7.3%	-4.2%	-3.5%
Cc1cccc(Cn2cc3c(=O)n(CC(=O)Nc4ccc(C)c(F)c4)nc-3c3cc(F)ccc32)c1	-3.5%	5.5%	9.1%	-2.8%	-21.2%	·
O=C1C=C(C#Cc2ccccc2)C[C@@H](c2ccc(F)cc2)C1	·	4.61µM*	·	·	4.61µM*	-20.4%
CC(c1cccs1)N(C(=O)Nc1ccccc1)C1CCCCC1 (stereo not given)	0.2%	15.8µM*	-17.2%	1.0%	14.1µM*	-9.4%
SMILES	KAT2A inh	TDP1 cell CPT	VDR inhibitor	TDP1 inh	TDP1 cell noCPT	PLK1 PBD inh
N#CCCN(C(=O)CSc1ccc2c(c1)OCCO2)c1ccccc1	-7.9%	-16.5%	-23.3%	2.6%	?	18.9µM*
COc1ccc(-c2csc(Nc3ccc(S(N)(=O)=O)cc3)n2)cc1OC	-12.9%	?	-11.0%	5.4%	?	8.44µM*
CC[C@@H](C)[C@@H](C(=O)N1CCN(C(=O)OC(C)(C)C)CC1)n1cc(CCCCNC(=O)OC(C)(C)C)nn1	-3.3%	13µM*	-2.6%	0.0%	13µM*	-2.8%
C/C(=N\NC(=O)c1cc(O)cc(O)c1)c1ccc(NC(=O)Cc2ccccc2)cc1	?	-0.6%	1.7%	1.78µM*	-1.8%	?
COc1ccc(-c2noc(CN(C(=O)Cc3ccc(C)cc3)C(C)C)n2)cc1	-5.4%	?	-6.8%	2.3%	?	·
COc1cc(NS(=O)(=O)c2ccc(Nc3nc(-c4ccccc4)cs3)cc2)nc(OC)n1	-5.3%	-4.6%	-16.1%	10.5%	-1.0%	26.7µM*
COCC(=O)Oc1cc(-c2ccc(C)cc2C)c(OC(=O)COC)c(-c2ccc(C)cc2C)c1	·	10.3µM*	·	·	9.2µM*	-3.5%
O=P(O)(O)OP(=O)(O)OP(=O)(O)O	4.6%	-18.4%	6.9%	2.1%	-13.9%	·
CS(=O)(=O)Nc1cccc(-c2ccc3ncnc(Nc4ccccc4)c3c2)c1	-21.2%	?	3.5%	·	20.6µM*	·
NC(=O)c1nsc(C(=O)N(c2ccccc2)C(C(=O)NCC2CCCO2)c2ccc(F)cc2)c1N (stereo not given)	-2.2%	?	11.3%	1.5%	?	-11.6%
CC(C)N(Cc1nccn1C)C(=O)c1cc(COc2cccc(C(F)(F)F)c2)on1	-3.9%	16.4µM*	2.7%	6.8%	13µM*	2.8%
CCN(c1ccccc1)S(=O)(=O)c1cc(C(=O)Nc2ccc(F)c(F)c2)ccc1F	-16.8%	23.1µM*	-17.9%	-5.6%	?	-1.5%
Cc1ccccc1OCC(=O)N/N=C/C=C/c1ccccc1	-2.2%	-20.0%	?	-2.5%	-10.1%	29.9µM*
COC(=O)c1cc(CN2CCN(c3ccccc3)CC2)ccc1O	-6.1%	3.3%	-5.5%	·	-7.5%	3.7%
CC(=O)C1=C(O)C=C2Oc3c(C(C)=O)c(O)c(C)c(O)c3[C@]2(C)C1=O	·	17.3%	·	23.8%	2.8%	·
Cc1cccc(NC(=O)c2nc[nH]c2C(=O)Nc2ccccc2[N+](=O)[O-])c1	3.6%	6.51µM*	-3.5%	4.5%	2.91µM*	-6.5%
Cc1ccc2nc(Cl)c(/C=N/n3c(C)nnc3C)cc2c1	-4.9%	?	-8.3%	-5.4%	20.6µM*	-3.0%
CC(C)C(C)(C#N)NC(=O)CSc1nnc(-c2ccncc2)n1Cc1ccccc1 (stereo not given)	-8.3%	?	?	-1.9%	?	21.2µM*
CCOc1ccc(NC(=O)CN(C)C(=O)c2cc([N+](=O)[O-])ccc2Sc2ccccc2)cc1OCC	·	?	-12.5%	·	?	-10.9%
